# Assay results from PubChem BioAssay AID720535 (National Center for Advancing Translational Sciences (NCATS), 2013).
# About 420 (26%) of roughly 1,600 compounds were called active. Inconclusive results (about 40%) are left out. Calls come from the whole dose curve; as a rule, active = well fitted inhibition curve with a large enough effect; inconclusive = small, poorly fitted or top-dose-only effect; inactive = flat fitted curve, though single readings scatter. Shown is part of a subset that was picked to be rich in actives.
# Assay: qHTS for Inhibitors of TGF-b: Cytotox Counterscreen for Cherry Picks; note: nearly all actives have a fitted effect of over 70% in size
# Conditions: HepG2 CAGA-GFP viability, ATP luminescence, 18 h, cells stimulated with TGF-beta, 500 pg/mL; series mostly up to 46.1 µM; activity, negative = cytotoxicity: at the top concentration
# Source text: TGF-b is a main component in the TGF-b signaling pathway which plays diverse roles in cellular and development pathways. TGF-b is mediated by transcription factors called "Smads". Although the Smad-dependent pathway is the primary canonical TGF-b signaling mode, TGF-b1 can also activate alternative signaling pathways, including those involving MAPK (ERK, JNK and p38). This interaction may mediate or enhance Smad-dependent responses, or can exert Smad-independent effects. The complexity of this signaling cascade allows the TGF-b superfamily to perform unique, overlapping or redundant functions. We believe that targeting the TGF-beta pathway at the Smad-transcription factor level may eliminate the consequences of disrupting the entire pathway and offer specificity without affecting other signaling pathways. Smad3 is the primary transducer of TGF-b's signals and Smad3 regulates many functions attributed to TGF-b signaling. We hypothesize that Smad3 inhibitors will selectively eliminate Smad3-specific TGF-beta signals without undesired off-target effects. We aim to identify Smad3-small molecule antagonists using a quantitative high throughput screening (qHTS) approach. A high-throughput assay was developed to screen the NIH Molecular Libraries Small Molecule Repository (MLSMR). This is a cell based assay, where TGF-b is tagged with GFP. This is a counterscreen that evaluates the cytotoxicity of the compounds that were identified as hits in the primary cell-based screen (AID 588855). MH087449NIH Chemical Genomics Center [NCGC] NIH Molecular Libraries Probe Centers Network [MLPCN] MLPCN Grant: MH087449 Assay Submitter (PI): Sushil Rane, National Institute of Diabetes and Kidney Diseases
# Suspensions of trypsinized HEPG2 CAGA-GFP cells were dispensed into white, tissue culture-treated, solid 1536-well plates at 5uL/well (1000 cells/well final concentration) in DMEM medium supplemented with 1% FBS. Plates were incubated at 37 degrees C for 2 hours, after which 23 nL of compounds or DMSO were delivered to each well using a pin tool. One uL of recombinant TGF-beta in DMEM (1% FBS) was then dispensed (500 pg/mL final concentration), and plates were incubated at 37 degrees C for 18 hours. Two uL of CellTiter Glo (Promega), a luminescence-based viability reagent, was dispensed, followed by a 10 minute room temperature incubation. The plates were then measured on a PerkinElmer ViewLux plate reader for luminescence (clear filter) using a 5 second exposure. The %Activity was determined from the corrected luminescence values. Wells containing media only (no cells) were used to normalize %Activity of identified toxic compounds; media-only wells corresponded to 100%Activity (complete cell-killing), while DMSO-dosed cell controls were used to normalize 0%Activity (no toxicity). Concentration-response curves were fitted to the signals arising from the resulting luminescence. The concentration-effect curves were then classified based on curve quality (r2), response magnitude and degree of measured activity, and compounds were subsequently categorized based on their curve class.
# Potency is the fitted concentration of half-maximal effect.
SMILES,Potency,"activity, negative = cytotoxicity"
Cc1ccc(CN2CC(N3CCC(Cc4ccccc4)CC3)CS2(=O)=O)cc1 (centres undefined),,-20.7% (inactive)
CN(C)CCNC(=O)c1ccc(Cl)c2cc3ccccc3nc12,2.59 µM (active),
c1ccc2cc3c(NCCN4CCOCC4)ccnc3cc2c1,18.4 µM (active),
COc1cc(NC(=O)c2[nH]cnc2C(N)=O)cc(C(=O)Nc2cccc(C(F)(F)F)c2)c1,20.6 µM (active),
COc1cc(CC(=O)Nc2nc(-c3ccc(F)c(F)c3)cs2)cc(OC)c1OC,9.2 µM (active),
COc1ccc2nc(N3CCN(C(=O)c4ccc([N+](=O)[O-])o4)CC3)sc2c1,23.1 µM (active),
Cc1ccc(C)c(S(=O)(=O)N2CCN(CC(=O)Nc3ccc([N+](=O)[O-])cc3)CC2)c1,,-22.4% (inactive)
CC(=O)c1cccc(-c2cnc3c(NC=O)cc(-c4ccc(N(C)C)cc4)cn23)c1,,-21.9% (inactive)
CCCc1cc(-c2n[nH]c(=S)n2CC)c2ccccc2n1,,3.2% (inactive)
FC(F)(F)c1ccccc1Cc1c(-c2ccccc2)nc2c3ccccc3ccn12,,-27.2% (inactive)
Fc1cc(F)c2nc(Nc3nc4c(F)cccc4s3)sc2c1,,-21.5% (inactive)
Cc1cccc(CS(=O)(=O)c2ncc(Cl)c(C(=O)Nc3ccc(F)cc3)n2)c1,10.3 µM (active),
O=C(Nc1nnc(S(=O)(=O)N2CCCCCC2)s1)c1cccc(Br)c1,7.31 µM (active),
COc1ccc(-c2onc(C)c2-c2ccc3c(c2)OCCO3)c(O)c1,,-22.4% (inactive)
O=C(Nc1ccc(Cl)cc1)Nc1nnc(/C=C/c2ccccc2)s1,,-16.4% (inactive)
O=C(/C(=C/c1cccc(Cl)c1)c1nc2ccccc2[nH]1)c1ccccc1,6.51 µM (active),
COc1cccc(CNc2nc(NCc3ccccc3OC)nc3ccsc23)c1,16.4 µM (active),
COc1cc(NC(=O)c2ccccc2NS(=O)(=O)c2ccc(Cl)s2)cc(OC)c1,8.2 µM (active),
CC1CCc2c(nc3ncnn3c2Nc2ccc(OC(F)(F)F)cc2)C1 (centres undefined),,-6.61% (inactive)
Cc1cccc(NC(=O)c2nc(S(=O)(=O)Cc3ccccc3)ncc2Cl)c1,4.61 µM (active),

SMILES,Potency,"activity, negative = cytotoxicity"
O=C(NC1=CC(=O)c2ccccc2C1=O)c1ccccc1,8.2 µM (active),
COc1ccc(CC(=O)Nc2ccccc2NC(=O)c2ccco2)cc1OC,,8.69% (inactive)
COc1cccc2sc(N(CCCN(C)C)C(=O)CCS(=O)(=O)c3ccccc3)nc12,13 µM (active),
Clc1ccc2c(c1)C1=C(C(c3ccncc3)O2)C(c2ccc(Br)cc2)n2ncnc2N1 (centres undefined),,-17.4% (inactive)
CN(c1ccccc1)S(=O)(=O)c1ccc(C(=O)N2CCN(c3ccccc3Cl)CC2)cc1,,-8.45% (inactive)
Cc1ccc(S(=O)(=O)Nc2ccc3c(c2)C(=O)N([C@H](C)CO)C[C@@H](C)[C@@H](CN(C)C(=O)Nc2cccc4ccccc24)O3)cc1,,-28.8% (inactive)
O=c1[nH]c(CCl)nc2cc(-c3ccc(Cl)cc3)sc12,23.1 µM (active),
Cc1cc(C)cc(N(CC(=O)N2CC=C(c3ccccc3)CC2)S(=O)(=O)c2c(C)noc2C)c1,,-22.1% (inactive)
COc1ccc(C)cc1S(=O)(=O)N1CCN(S(=O)(=O)c2cc(C(=O)O)ccc2C)CC1,,2.15% (inactive)
CCOC(=O)C1=C(N)N(c2ccc(C)cc2)C2=C(C(=O)CCC2)C1c1cccs1 (centres undefined),,-23.3% (inactive)
Cc1ccc(S(=O)(=O)Nc2nc3ccccc3nc2N2CCc3ccccc3C2)cc1,,-22.6% (inactive)
CN(C(=O)c1cccc(NC(=O)Cc2cccc([N+](=O)[O-])c2)c1)C1CCCCC1,,-11.1% (inactive)
COC(=O)COc1cccc2c(=O)n(CC(=O)NCc3ccccc3)ccc12,,-2.86% (inactive)
CC[C@H]1CN2CCc3cc(OC)c(OC)cc3[C@@H]2C[C@@H]1C[C@H]1NCCc2cc(OC)c(OC)cc21,3.66 µM (active),
Cc1ccnc(NC(=O)C2CCN(S(=O)(=O)c3c(C)c(C)cc(C)c3C)CC2)c1,11.6 µM (active),
Cn1c(=O)n(C)c2cc(S(=O)(=O)N3CCCc4ccccc43)ccc21,,-7.71% (inactive)
Cc1cccc2sc(N(CCCN(C)C)C(=O)CCS(=O)(=O)c3ccccc3)nc12,18.4 µM (active),
CN(C)c1nc(=Nc2cccc(Cl)c2)ss1,,-14.9% (inactive)
OCCCNc1nccc(-c2cc(Nc3cccc(Cl)c3)ncn2)n1,0.651 µM (active),
